SMILES strings stand for the structures. Values joined by “and” are separate entries in the source; they are usually repeats but may differ in a detail not shown here. Equal entries are not always repeated. About 83,000 compounds went through this panel and 20% of them were active in at least one assay; those are over-represented in the sample as a whole.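 Treatment: one concentration, 48 hours, 96-well format. Scoring: percent growth, with anything below 10 considered active.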 Unmarked numbers belong to inactive results. Active and inactive are the calls of the source.

The experiment concerns MDA-MB-468 breast. Briefly: NCI-60 one-dose screen, 48 h (100 = growth as untreated, 0 = no growth, -100 = all killed). Conditions: 10 µM unless noted.
For the compound `O=C1CC(C(F)(F)F)Cc2nc3ccc(Br)cc3cc21` (stereo not given), the growth is 94.8%. Under `c1ccc2cc3nc4cc5ccccc5cc4nc3cc2c1` stands 117%. For the compound `CCN1C(=O)N(CC)C2C1NN=c1s/c(=C\c3ccc(C(F)(F)F)cc3)c(=O)n12` (stereo not given), the growth was 9.87% (active).

Take `CC(C)NC(=O)OCc1c(COC(=O)NC(C)C)c(-c2ccc(Cl)c(Cl)c2)n2c1SCC2`: the growth was -73.9% (active). `FC(F)(F)c1ccc(-c2cnc(Br)nc2NC2CCCCCC2)cc1`: the growth was 12.6%. With `NS(=O)(=O)N(c1cc(C(F)(F)F)cc(C(F)(F)F)c1)C1CCN(Cc2ccc(C(F)(F)F)cc2)CC1`, the growth is -42.5% (active).

`CCC(C)[C@H](NC(=O)NC(=O)NC(=O)CI)C(=O)OC` (stereo not given in full): the growth was 86.4%. For the compound `O=C1C(Cl)=C(Nc2ccc(S(=O)(=O)c3ccc(NC4=C(Cl)C(=O)c5ccccc5C4=O)cc3)cc2)C(=O)c2ccccc21`, the growth is -60.1% (active). Under `COc1cccc(-c2nn(-c3ccccc3)cc2-c2ccnc(NCCCNC(=O)c3ccccc3)c2)c1` stands 15.2%.

Consider `O=C(/C=C1\C(=O)N(Cc2ccc([N+](=O)[O-])cc2)c2ccccc21)c1ccc(OCCN2CCCC2)cc1`, for which the growth was 59.4%. Take `O=C1NC(=C(Cl)Cl)/C(=N/S(=O)(=O)N2CCCCC2)N1`: the growth was -38% (active). Under `COc1ccc2c(C3=C(c4cn(C)c5ccccc45)C(=O)NC3=O)coc2c1` stands 30.5%.

`CC(=O)OCCCCCNc1ccccc1`: the growth is 125%. With `O=S(=O)(NCCNc1nccc(-n2cnc3ccccc32)n1)c1ccc(C(F)(F)F)cc1`, the growth is 26.4%.

Consider `COc1ccc(-c2nc3cc(Cl)c(Cl)cc3n2CC(=O)N=Nc2c(O)[nH]c3ccc(Br)cc23)cc1`, for which the growth is -71% (active). The figure for `CCOC(=O)c1c(C)cc(=O)oc1C` is 105%; for `O=C(Nc1cccc(Cl)c1)c1cc2ccccc2cc1O` it is 55.4% and 17.8%. On to `OCCSc1ccc(Cl)cc1`, for which the growth is 106%. On to `C#C[C@]1(O)CC[C@H]2[C@@H]3CC=C4c5sc(N6CCN(C)CC6)nc5CC[C@]4(C)[C@H]3CC[C@@]21C`, for which the growth is 47.6%. Consider `O=S(=O)(NCCCNc1nccc(-c2c(-c3ccc(F)c(O)c3)nc3sccn23)n1)c1ccc(F)cc1`, for which the growth is -0.153% (active). Under `Cc1ccccc1C(=O)NN` stands 121%; under `O=C(NCCCN1CCN(CCCNC(=O)C2CCCCC2)CC1)C1CCCCC1`, 110%; under `Cc1scc2c1N(C(=O)CN1CCN(C)CC1)c1ccccc1NC2=O`, 101%.

As for `COc1ccc(-c2nnc(N3CCN(C(=O)CN4CCN(c5ccc(Cl)cc5)CC4)CC3)nc2-c2ccc(OC)cc2)cc1`, the growth is 74%.

On to `CCCO/N=C/c1ccccn1`, for which the growth was 115% and 120%. The figure for `Oc1c(Cl)cc(Cl)cc1CNc1nccnn1` is 109%. Turning to `CCN1C(=O)N(c2ccccc2)C2NN=c3s/c(=C4\C(=O)N(C(C)C)c5ccccc54)c(=O)n3C21` (stereo not given), the growth is 21.4%. The figure for `Cc1cc2cn3c4ccc(O)cc4nc(N)c3c2cc1C` is -9.7% (active).

For the compound `Cc1cc(O)cc2c1[C@H]1CC[C@]3(C)[C@@H](O)CC[C@H]3[C@@H]1C=C2`, the growth is 96.8%. In the case of `CCN(CC)c1ccc2cc(C(Nc3ccc(C)cc3)c3nnnn3C(C)(C)C)c(=O)oc2c1` (stereo not given), the growth was 105%. The figure for `COc1ccc(/C=C2\CCc3ccccc3C2=O)cc1` is 76.7%; for `COC(=O)CNS(=O)(=O)c1ccc2c(c1)Cc1cc(S(=O)(=O)NCC(=O)OC)ccc1-2` it is 84.9%; for `Oc1c(I)cc(I)cc1CNCCCN(Cc1ccccn1)Cc1ccccn1` it is -55.7% (active).

With `CN1CCN(Cc2ccc(NC(=O)c3cncc(C#Cc4cnc5ccc(N)nn45)c3)cc2C(F)(F)F)CC1`, the growth was 25.5%.

With `Cc1ccc(C(=O)N2C/C(=C/c3ccccc3)C(=O)/C(=C/c3ccccc3)C2)cc1`, the growth was 18.1%. Regarding `COc1ccc(-c2cc(-c3cn(-c4cccc(Cl)c4)nc3-c3ccc(OC)cc3)[nH]c(=S)n2)cc1`, the growth is 39%. Under `c1ccc(CCn2nnc3c(Nc4ccc(N5CCOCC5)cc4)ncnc32)cc1` stands 76%; under `C/C(=C\C(=N\N=C(N)N)c1ccc(Cl)cc1)c1ccc(Cl)cc1`, -92.9% (active); under `CCCCCCN(CCCCCC)CCC(=O)Nc1ccc(S(=O)(=O)c2ccc(NC(=O)CCN(CCCCCC)CCCCCC)cc2)cc1`, 92.9%. On to `CN1C(=O)N(C)C2Nn3c(s/c(=C\c4ccccc4)c3=O)=NC21` (stereo not given), for which the growth was 95.4%.

(Values after PubChem BioAssay (NCI).)
